Usually AC50 stands for the concentration at which the activity in the assay is half-maximal.

Inconclusive results are not listed. Calls of active or inactive are those of the source. Rule for the calls: active = hit-call score of the fitted dose curve at least 0.9, where 1 is the maximum; inconclusive = response in the unintended direction; inactive = score below 0.9.

Androgen Receptor/SRC-1 Co-activator, AR (gene 367), sequence (P10275 whole entry, looked up, the tested form may be a part): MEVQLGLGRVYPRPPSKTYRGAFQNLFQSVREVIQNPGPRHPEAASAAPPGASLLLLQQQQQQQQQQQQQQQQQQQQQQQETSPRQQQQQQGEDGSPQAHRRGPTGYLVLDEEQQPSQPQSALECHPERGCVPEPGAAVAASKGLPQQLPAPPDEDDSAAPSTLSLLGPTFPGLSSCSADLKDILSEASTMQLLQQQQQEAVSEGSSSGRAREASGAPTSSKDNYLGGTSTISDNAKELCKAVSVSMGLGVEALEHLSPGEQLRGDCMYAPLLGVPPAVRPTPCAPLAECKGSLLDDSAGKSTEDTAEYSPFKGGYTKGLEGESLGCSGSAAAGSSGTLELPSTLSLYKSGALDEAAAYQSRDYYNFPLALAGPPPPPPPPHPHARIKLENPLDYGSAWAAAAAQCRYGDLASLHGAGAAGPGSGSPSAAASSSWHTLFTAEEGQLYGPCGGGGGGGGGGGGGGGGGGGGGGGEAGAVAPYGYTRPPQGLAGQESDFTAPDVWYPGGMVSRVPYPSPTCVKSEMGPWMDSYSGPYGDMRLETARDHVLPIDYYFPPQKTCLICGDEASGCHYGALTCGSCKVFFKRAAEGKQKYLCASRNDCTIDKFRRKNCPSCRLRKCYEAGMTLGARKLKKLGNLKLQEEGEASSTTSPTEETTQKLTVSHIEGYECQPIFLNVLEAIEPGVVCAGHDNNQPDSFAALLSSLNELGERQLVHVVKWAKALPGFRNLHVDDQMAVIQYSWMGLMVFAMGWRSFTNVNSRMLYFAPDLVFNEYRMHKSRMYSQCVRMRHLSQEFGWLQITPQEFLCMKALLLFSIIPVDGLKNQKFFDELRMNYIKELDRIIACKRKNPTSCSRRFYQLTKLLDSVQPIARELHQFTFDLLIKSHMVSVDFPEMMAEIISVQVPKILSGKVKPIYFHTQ

In the test the target is Androgen Receptor/SRC-1 Co-activator, AR (gene 367) (UniProt P10275). Put plainly: OT_AR_ARSRC1_0480: Odyssey Thera (OT) 8-hour HEK293T Protein-Complementation Assay for Androgen Receptor/SRC-1 Co-activator (AID 2283354).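 Note: hits raise the complementation signal above DMSO so AC50 marks enhancers.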 As to the method:
OT_AR_ARSRC1_0480 is a cell-based, single-readout assay that uses HEK293T, a human kidney cell line, with measurements taken at 8 hours after chemical dosing in a 384-well plate.OT_AR_ARSRC1_0480 is one of one assay component(s) measured or calculated from the OT_AR_ARSRC1_0480 assay. It is designed to make measurements of protein fragment complementation, a form of binding reporter, as detected with fluorescence intensity signals by Protein-fragment Complementation technology.Data from the assay component OT_AR_ARSRC1_0480 was analyzed into 1 assay endpoint. This assay endpoint, OT_AR_ARSRC1_0480, was analyzed in the positive analysis fitting direction relative to DMSO as the negative control and baseline of activity. Using a type of binding reporter, measures of receptor for gain-of-signal activity can be used to understand the binding at the pathway-level as they relate to the gene AR. Furthermore, this assay endpoint can be referred to as a primary readout, because the performed assay has only produced 1 assay endpoint. To generalize the intended target to other relatable targets, this assay endpoint is annotated to the nuclear receptor intended target family, where the subfamily is steroidal.
Protein-fragment complementation assay, or PCA, is a method for the identification and quantification of protein-protein interactions. In the PCA, the proteins of interest ("bait" and "prey") are each covalently linked to fragments of a third protein (e.g. DHFR, which acts as a "reporter"). Interaction between the bait and the prey proteins brings the fragments of the reporter protein in close proximity to allow them to form a functional reporter protein whose activity can be measured. The OT AR / SRC-1 assay assessed androgen receptor chemical interactions using a rapidly maturing, intensely fluorescent mutant of YFP known as Venus, rationally dissected into two separate fragments. […] Fusion constructs were transfected into HEK293T cells with a (Gly4Ser)2 linker between the AR/SRC-1 and YFP fragment genes to facilitate complementation when interacting proteins bring fragments into close proximity. The construct is stably expressed in HEK293T cells. […] Images were acquired on an Evotec Opera at 2 wavelengths (488 and 635nm), and the ratio of fluorescence in the nucleus relative to fluorescence in the cytoplasm (N/C Ratio) in the 488nm channel was calculated for a minimum of 400 cells per image. Both agonists and antagonists of the AR receptor induce nuclear translocation to varying degrees. […] The OT AR/SRC-1 assay was also run for 16 hours (see description for OT_AR_ARSRC1_0960).
In the case of `CCCC(=O)OCCC(C)C`, the call was inactive. With `CCCCCCCCCC(=O)O`, the outcome was inactive. In the case of `O=c1c(-c2ccc(O)cc2)coc2cc(O)cc(O)c12`, the call was inactive. For the compound `NC(=O)c1nc(-c2cccc(-c3cc(F)ccc3OCC(F)(F)C(F)(F)F)c2)n[nH]1`, the AC50 is 50 µM (active). As for `CCCCOC(=O)c1ccc(O)cc1`, the call was inactive. `COc1cc(C(=O)NC2CCN(C)CC2)ccc1Nc1ncc2c(n1)N(C1CCCC1)CC(F)(F)C(=O)N2C`: the AC50 was 52.5 µM (active). As for `O=C(Nc1ccc(Cl)cc1)Nc1ccc(Cl)c(Cl)c1`, the compound was called inactive. Turning to `CN(C)C(=O)C1(N2CCCCC2)CCN(CC[C@@]2(c3ccc(Cl)c(Cl)c3)CN(C(=O)c3ccccc3)CCO2)CC1`, the AC50 was 16.6 µM (active). The same measure, in the same setting: with `Cc1c2ccccc2c(C)c2c1ccc1ccccc12` the figure was 11.6 µM (active). Turning to `O=C(O)c1ccccc1C(=O)OCc1ccccc1`, the compound was classed as inactive. `NCc1cccc(C2CCN(C(=O)c3ccc(C#Cc4ccccc4F)o3)CC2)c1`: the AC50 was 13.3 µM (active). As for `Cc1occc1C(=O)Nc1ccc(C(=O)N2CCC(F)(F)/C(=C\C(=O)N3CCC(N4CCCCC4)CC3)c3ccccc32)cc1`, the outcome was inactive. Same read-out and setting: with `CCN(Cc1cccnc1)C(=O)c1cccc(Cl)c1[C@]1(C)C(=O)N(Cc2ccc(OC)cc2OC)c2ccc(Cl)cc21` the entry was “inactive”. In the case of `CN(C)c1ccc(C(=C2C=CC(=[N+](C)C)C=C2)c2ccc(N(C)C)cc2)cc1`, the AC50 is 3.28 µM (active). Consider `Cc1cc(F)ccc1-c1cc(N2CC[C@@H](O)[C@H]2CO)ncc1N(C)C(=O)C(C)(C)c1cc(C(F)(F)F)cc(C(F)(F)F)c1`, for which the AC50 is 23.6 µM (active). With `OCCO`, the compound was called inactive. Turning to `CN(C[C@@H](CC[N+]12CCC(C3CCCCC3)(CC1)CC2)c1ccc(Cl)c(Cl)c1)C(=O)c1cc(C(F)(F)F)cc(C(F)(F)F)c1`, the AC50 was 20.9 µM (active).

As to `Oc1ccc2ccccc2c1`, the outcome was inactive. As to `COCC(C)OCC(C)OCC(C)O` (centres undefined), the result was inactive.

(Values after PubChem BioAssay (EPA / NIEHS).)
